Hits are enriched below; roughly 7.1% of the tested compounds scored in any of these assays.
M1 ag: M1 muscarinic receptor agonists, primary screen, CHO-M1 cells, Fluo-4 calcium, agonist mode | Muscarinic acetylcholine receptor M1 | Fluo-4 calcium fluorescence; stronger effect = higher value | B-score at 10 µM | 64,000 compounds, 3% hits | AID 626, 2007;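 active = fluorescence rise, raw or as B-score row- and column-corrected plate score, outside the 99.7% band of its plate's samples, either direction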
M1 antagonist: antagonists of rat M1 muscarinic receptor; Muscarinic acetylcholine receptor M1 (Rattus norvegicus), P08482; 64,000 compounds, 3.4% hits; AID 628, 2007; CHO-M1 cells, Fluo-4 calcium, ACh EC80 antagonist mode; stronger effect = lower value; B-score at 10 µM;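 active = calcium fluorescence response, raw or row-and-column corrected B-score, differing from the plate sample mean either way at a set confidence level, mostly lower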
PTK2B oligo ant: antagonists of Pyk2 self-association, primary screen, Q293 cells, FERM NanoBiT luminescence, HTS; z-score (the deposit names both 25 µM and 10 µM); stronger effect = lower value; 99,000 compounds, 0.83% hits; Protein-tyrosine kinase 2-beta (Homo sapiens), Q14289; AID 1347419, 2020;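 active = Z-score of -3 or lower, scaled per plate to the spread of control and sample wells; inactive = z-score above -3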;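 also: negative z-score means lost luminescence so less FERM oligomerization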
Target sequence (Q14289 whole entry, looked up): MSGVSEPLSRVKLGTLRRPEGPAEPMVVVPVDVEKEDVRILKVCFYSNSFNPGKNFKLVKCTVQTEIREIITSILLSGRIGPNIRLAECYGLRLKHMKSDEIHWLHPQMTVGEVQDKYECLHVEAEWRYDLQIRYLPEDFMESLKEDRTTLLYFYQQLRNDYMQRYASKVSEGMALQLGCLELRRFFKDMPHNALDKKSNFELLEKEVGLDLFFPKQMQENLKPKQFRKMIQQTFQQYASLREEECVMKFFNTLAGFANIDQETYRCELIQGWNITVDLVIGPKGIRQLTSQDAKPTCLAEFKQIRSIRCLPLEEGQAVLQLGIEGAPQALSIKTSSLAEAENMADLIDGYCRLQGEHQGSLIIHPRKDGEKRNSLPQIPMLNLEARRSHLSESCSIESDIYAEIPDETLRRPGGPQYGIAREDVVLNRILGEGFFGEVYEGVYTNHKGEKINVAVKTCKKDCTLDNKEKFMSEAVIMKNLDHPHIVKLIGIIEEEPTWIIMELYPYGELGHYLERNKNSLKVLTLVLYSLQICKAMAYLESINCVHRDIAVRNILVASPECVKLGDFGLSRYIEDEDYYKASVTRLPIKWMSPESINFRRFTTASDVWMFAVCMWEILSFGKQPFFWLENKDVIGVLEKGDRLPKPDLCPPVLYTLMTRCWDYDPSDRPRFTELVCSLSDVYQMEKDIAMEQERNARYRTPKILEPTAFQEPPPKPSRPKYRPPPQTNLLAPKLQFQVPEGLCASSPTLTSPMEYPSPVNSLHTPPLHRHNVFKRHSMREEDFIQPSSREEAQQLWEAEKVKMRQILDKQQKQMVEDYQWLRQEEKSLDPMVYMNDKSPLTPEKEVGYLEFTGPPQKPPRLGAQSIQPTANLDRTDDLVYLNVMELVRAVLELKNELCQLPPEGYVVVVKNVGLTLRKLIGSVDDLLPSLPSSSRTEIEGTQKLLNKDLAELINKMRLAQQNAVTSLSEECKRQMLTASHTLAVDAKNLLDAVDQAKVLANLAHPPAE
Cav3 T inh: Cav3.2 calcium influx blockers – cell-based, Fluo-4 calcium fluorescence, FDSS, MLSMR library, primary screen. Voltage-dependent T-type calcium channel subunit alpha-1H (Homo sapiens), O95180. Cav3.2-expressing cells; stronger effect = lower value. B-score at 10 µM. 100,000 compounds, 4% hits;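 active = single-dose well whose peak fluorescence ratio is a statistical outlier from its plate by either plate-standardised score or position-corrected B-score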
* hit, by the source's call; nt = no result given.

SMILES | M1 ag | M1 antagonist | PTK2B oligo ant | Cav3 T inh
CCOc1c2ccc(C(=O)NCc3ccc4c(c3)OCO4)cc2nn1CCOC | nt | nt | nt | -0.67
CCOC(=O)c1sc(NC(=O)CSc2nc3c(cc2C#N)CCC3)c(C#N)c1C | -0.76 | 0.33 | nt | nt
O=C(Nc1nccs1)C1(S(=O)(=O)c2ccc(Cl)cc2)CC1 | 0.56 | 0.087 | -1.4 | -0.37
Nc1cc(=O)[nH]c(SCc2nnnn2-c2ccc(Cl)cc2)n1 | nt | nt | -0.11 | nt
O=C(COc1ccccc1)Nc1nnc(-c2ccccc2)o1 | -0.028 | -0.019 | nt | -0.73
CC(C)Sc1nc2c(c(=O)n(C)c(=O)n2C)n1Cc1ccc(Cl)cc1 | 1 | -0.72 | -0.47 | -4.5*
CCCC(=O)N1CCN(c2nc(CC(C)C)c3c(c2C#N)CCC3)CC1 | 2 | -0.22 | -0.1 | -5.5*
N#Cc1c(C(F)(F)F)cc(-c2ccc(Cl)cc2)[nH]c1=O | nt | nt | 0.32 | -8.7*
CCCCn1nc2cc(C(=O)NCc3ccccc3)ccc2c1OCC | nt | nt | nt | -0.011
Cc1cc(C)nc(N2CCCC(C(=O)Nc3nnc(C(C)C)s3)C2)n1 (centres undefined) | nt | nt | nt | 1.2
O=C(O)c1ccc2c(c1)N(Cc1ccccc1)C(=O)c1ccccc1S2=O (centres undefined) | -0.2 | 0.44 | nt | 1.2
Cc1ccccc1-c1nc(S(=O)(=O)c2ccc(Br)cc2)c(NCc2cccnc2)o1 | nt | nt | -3.4* | -2.5*
COc1ccc(NC(=O)C2CCN(c3nc(C)cc(C)n3)CC2)cc1 | nt | nt | 1.1 | 0.4
Cc1ccc(NC(=O)c2cc3ccccc3o2)cc1S(=O)(=O)N(C)C | nt | nt | -3.2* | 0.091
O=C(Nc1ccc(N2CCCCC2)c(Cl)c1)c1cccnc1 | 0.023 | -0.15 | 0 | -0.82
Nc1nc(CN2CCN(c3ccccc3F)CC2)nc(Nc2ccccc2)n1 | 0.18 | -0.32 | 0.35 | -1.2
Cc1ccc2cc(CN(Cc3ccco3)C(=O)c3ccccc3)c(=O)[nH]c2c1C | -0.18 | -0.64 | 0.38 | 0.015
C=CCN1C(=O)N(/C=C/C)c2cccc3cccc1c23 | -0.74 | 0.38 | -3.7* | -5*
CC(C)C(=O)N1CCN(c2nc(-c3ccccc3)c3c(c2C#N)CCCC3)CC1 | 0.54 | -1.7 | -1.6 | -5.3*
Cc1ccccc1OCC(=O)N1N=C(C(F)(F)F)CC1(O)C(C)(C)C (centres undefined) | nt | nt | -0.39 | -8.2*
CCN1CCN(c2ncc(C(=O)N3CCN(c4ccccc4OC)CC3)c3ccccc23)CC1 | -1 | -10* | 0.56 | nt
C=CCn1c(SC(C)C(=O)NCCC2=CCCCC2)nc2ccccc2c1=O (centres undefined) | nt | nt | 0.62 | -6.1*
CNC(=S)N1CCN(c2c(F)cc3c(=O)c(C(=O)O)cn(C4CC4)c3c2OC)CC1C (centres undefined) | nt | nt | 0.26 | 4.4*
Cc1ccc(S(=O)(=O)NCCOc2nc(N3CCOCC3)nc(N3CCOCC3)n2)cc1 | nt | nt | 1.7 | 0.32
CCCCC(=O)Nc1ccc(F)c(Cl)c1 | 0 | 0.075 | 0.52 | 0.035
SMILES | M1 ag | M1 antagonist | PTK2B oligo ant | Cav3 T inh
CCCSc1nc2sc3c(c2c(=O)[nH]1)CCN(Cc1ccccc1)C3 | nt | nt | 0.76 | -5.9*
CC1=C(C)CS(=O)N(S(=O)(=O)c2ccc(Cl)cc2)C1 (centres undefined) | -0.91 | 0.049 | -0.58 | -7.4*
CCN(CC)C(=O)C1CCCN(Cc2ccccc2C(F)(F)F)C1 (centres undefined) | nt | nt | 1.4 | nt
COc1cccc(-c2nc(N3CCC(C)CC3)c3ccccc3n2)c1O | -0.62 | 2.2* | -0.41 | -0.25
O=C(O)CCCNC(=O)c1cccc(C(=O)NCCCC(=O)O)n1 | nt | nt | 0.47 | nt
COc1ccc(-c2csc(NC(CO)c3nc4ccccc4n3CCCO)n2)cc1 (centres undefined) | nt | nt | nt | -0.015
COc1nc(NCCc2ccc(OC)c(OC)c2)nc(NC(C)(C)CO)n1 | -0.45 | -0.41 | -0.32 | nt
C=CCn1c(CSCc2ccc(Cl)cc2)nnc1SCC(=O)NCc1ccccc1 | nt | nt | -1.1 | -6.6*
CCOC(=O)CN1C(=O)C(O)(CC(=O)c2cccc(OC)c2)c2ccccc21 (centres undefined) | -0.36 | 0.15 | 1.5 | 0.037
CC(=O)[C@@H]1[C@@H]2C(=O)N(Cc3ccccc3)C(=O)[C@@H]2C2c3ccccc3C=CN21 (some centres undefined) | 26* | 0.058 | -0.13 | -1.8
O=C(c1ccco1)N1CCN(C(c2cccs2)c2nnnn2C2CCCCC2)CC1 (centres undefined) | 0.085 | -0.4 | -0.89 | 0.34
Cc1ccc(C2CC(C(F)(F)F)n3nc(C(=O)NCc4c(C)nn(C)c4C)c(Cl)c3N2)cc1 (centres undefined) | 0.0098 | -0.035 | -3.5* | -1.8
Cc1cccc(CN2C[C@]34CC[C@@H](C[C@@H]3S2(=O)=O)O4)c1 | nt | nt | nt | 1.4
O=C(NCc1cccnc1)C1CCCN(S(=O)(=O)c2ccccc2)C1 (centres undefined) | -0.064 | 0.3 | 2.1 | 0.31
CSc1ncc(CNc2cc([N+](=O)[O-])ccc2C)c(N)n1 | nt | nt | nt | -0.49
CC(C)NC(=O)c1ccc(C2SCC(=O)N2Cc2ccccc2)cc1 (centres undefined) | nt | nt | -0.54 | 0.79
O=C(CCSc1nc(-c2ccc3c(c2)OCO3)cc(C(F)(F)F)n1)NCc1ccco1 | 0.51 | -0.63 | nt | -0.082
Cc1ccc2[nH]c(=O)c(C(c3nnnn3C3CCCC3)N(Cc3cccnc3)Cc3ccco3)cc2c1 (centres undefined) | 0.82 | -0.0073 | 1.1 | -2.1
CS(=O)(=O)N(CC(N)=O)c1ccc2c(c1)OCO2 | 0.088 | 0.054 | 0.21 | 0.61
CSc1n[nH]c(-c2sccc2OCc2ccc(C)cc2)n1 | nt | nt | -0.05 | -3.7*
O=C(O)Cn1nnnc1-c1ccc(F)cc1 | -2* | 1.7 | 0.36 | 0.044
COc1ccc(-c2ccc(C#N)c(SCC(=O)OCc3ccccc3)n2)cc1OC | nt | nt | 1.1 | -0.43
CC(C)c1ccc(NC(=O)C(c2ccccc2)N(C)C(=O)CCc2c[nH]c3ccccc23)cc1 (centres undefined) | nt | nt | nt | -0.84
O=C(c1ccccc1)N1CC(COc2ccccc2)OC(c2ccco2)O1 (centres undefined) | 0.27 | 1.1 | 0.17 | -4*
CCSC1=C(C#N)C(c2ccccc2Cl)C(C(=O)c2cccs2)C(O)(C(F)(F)F)N1 (centres undefined) | nt | nt | 0.09 | -9.2*
SMILES | M1 ag | M1 antagonist | PTK2B oligo ant | Cav3 T inh
O=C(c1ccc2c(c1)OCO2)N1CCC2(CC1)Oc1ccc(F)cc1C(=O)C21CC(c2ccccc2)=NO1 (centres undefined) | nt | nt | nt | -1.2
O=c1c2ccccc2nc(SCc2cc(F)cc3c2OCOC3)n1Cc1ccco1 | -0.19 | -0.4 | -0.62 | -6*
COc1ccc(NC(=S)NCCCN2CCN(C3CCCCC3)CC2)cc1 | nt | nt | 0.51 | nt
Cc1cccc(N2CCN(CC(=O)Nc3nccs3)CC2)c1C | nt | nt | 0.52 | -6.3*
Cc1cc(C(=O)CN2C(=O)c3ccccc3C2=O)c(C)n1Cc1cccs1 | 0.12 | 0.93 | 0.08 | 1
CCC(=O)N1CCN(c2ccc(Cl)cc2NC(=O)Cc2ccccc2)CC1 | 0.019 | 0.71 | -1.4 | -6*
COc1ccccc1NC(=O)N(Cc1ccco1)Cc1cc2ccc(C)c(C)c2[nH]c1=O | 1 | -0.046 | 0.83 | -6.7*
Cc1ccc(C)c(C2=CSC3=NCCN23)c1 | -0.77 | -0.16 | 0.42 | 0.84
COc1cccc(C(=O)NC2CCN(C(=O)N3c4ccccc4Sc4ccccc43)CC2)c1 | nt | nt | -1.7 | -3.9*
